# From PubChem BioAssay (NCI)
# Compounds without any hit were thinned out: in the full panel of roughly 83,000, 20% have a hit.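 Single-dose data. Exposure time 48 hours. Values below 10 considered active.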 Values without a mark were called inactive. Activity calls are given as the source filed them.
# Experiments:
# Test in all cases: NCI-60 one-dose screen, 48 h (100 = growth as untreated, 0 = no growth, -100 = all killed)
# Conditions in all cases: 10 µM unless noted
# SR leukemia = test system: SR leukemia
# OVCAR-8 ovarian = test system: OVCAR-8 ovarian
# OVCAR-5 ovarian = test system: OVCAR-5 ovarian
# OVCAR-4 ovarian = test system: OVCAR-4 ovarian
# SK-OV-3 ovarian = test system: SK-OV-3 ovarian
# IGROV1 ovarian = test system: IGROV1 ovarian
# OVCAR-3 ovarian = test system: OVCAR-3 ovarian
# NCI/ADR-RES ovarian = test system: NCI/ADR-RES ovarian
# T-47D breast = test system: T-47D breast
# BT-549 breast = test system: BT-549 breast
# MDA-MB-435 melanoma = test system: MDA-MB-435 melanoma
# SW-620 colon = test system: SW-620 colon
# MCF7 breast = test system: MCF7 breast
# HCT-116 colon = test system: HCT-116 colon
# HCC-2998 colon = test system: HCC-2998 colon
# KM12 colon = test system: KM12 colon
# HS 578T breast = test system: HS 578T breast
# RPMI-8226 leukemia = test system: RPMI-8226 leukemia
SMILES,growth (SR leukemia),growth (OVCAR-8 ovarian),growth (OVCAR-5 ovarian),growth (OVCAR-4 ovarian),growth (SK-OV-3 ovarian),growth (IGROV1 ovarian),growth (OVCAR-3 ovarian),growth (NCI/ADR-RES ovarian),growth (T-47D breast),growth (BT-549 breast),growth (MDA-MB-435 melanoma),growth (SW-620 colon),growth (MCF7 breast),growth (HCT-116 colon),growth (HCC-2998 colon),growth (KM12 colon),growth (HS 578T breast),growth (RPMI-8226 leukemia)
Cc1ccc(C2=NN(c3ccc(S(=O)(=O)NC(=O)NCc4ccccc4)cc3)C(c3ccc(N(C)C)cc3)C2)c(C)c1 (stereo not drawn),21.5%,30.6%,55.1%,57.7%,88.3%,54.1%,38.3%,33.7%,47.3%,40.9%,1% (active),59.5%,28.9%,39.7%,27.7%,34.5%,–,–
CCNc1nc(N2CC(=O)Nc3cc(OC)ccc32)c2ccccc2n1,24.3%,18.1%,20%,20.4%,27.4%,14.3%,-16.8% (active),0.157% (active),11.6%,-22.2% (active),-25.8% (active),21.5%,3.09% (active),-14.1% (active),-20.8% (active),4.88% (active),7.61% (active),–
COc1cccc(-c2nc3sccn3c2-c2ccnc(NCCNS(=O)(=O)c3ccccc3)n2)c1,70.3%,49.2%,124%,57.4%,79.9%,63.2%,68.3%,47.1%,9.54% (active),58.2%,29.8%,106%,53.3%,49.7%,119%,53.4%,107%,–
CCC(c1ccc(OC)cc1)C(CC)c1ccc(OCC[N+](C)(C)C)cc1 (stereo not drawn),53.9%,51.4%,91%,63.4%,87.7%,–,34.6%,100%,62.7%,57.2%,59.8%,70.6%,56.9%,89.6%,39.3%,49.4%,63.6%,–
COc1cccc(/C=C/c2c(C(=O)O)cccc2[N+](=O)[O-])c1OC,103%,110%,103%,113%,88.2%,–,–,109%,91.2%,107%,101%,99.7%,95.8%,97.9%,104%,96.8%,–,–
COc1ccc2c(c1)NC(=O)CN2c1nc(C)nc2ccccc12,18.8%,12.5%,51.5%,45.5%,31.3%,18.8%,-13.9% (active),14%,55.5%,1.24% (active),–,22%,14.9%,0.468% (active),16.6%,8.92% (active),40%,–
CCN1C(=O)/C(=c2\sc3n(c2=O)C2C(NN=3)N(CC)C(=S)N2CC)c2ccccc21 (stereo not drawn),91.8%,100%,107%,88.7%,–,100%,103%,103%,–,98.8%,88.4%,102%,82.8%,103%,104%,102%,99.8%,–
N#Cc1ncc(-c2ccc(F)c(F)c2F)c(NC2CCCCCC2)n1,69.5%,86.1%,94.2%,81.1%,95.8%,83.8%,–,83.8%,62.7%,71%,96%,98%,83.5%,72.6%,95.8%,74%,75.9%,–
O=[N+]([O-])c1cc(S(=O)(=O)OCC2CO2)ccc1Cl (stereo not drawn),1.01% (active),87.5%,111%,106%,104%,52.6%,–,108%,77.1%,91.3%,97.7%,41.2%,75.5%,54%,107%,82.6%,101%,–
O=C1Nc2cc(Cl)ccc2Oc2cc(Oc3ccccc3)ccc21,20.7%,88%,83%,71.5%,47.4%,63.3%,27.6%,18.9%,48.5%,56.4%,-3.81% (active),16.6%,29%,27.8%,60.6%,20%,43.3%,–
CC(C)[C@H](CO)Nc1nc(Nc2ccc(C(=O)NCCNS(=O)(=O)c3cccc4c(N(C)C)cccc34)c(Cl)c2)c2ncn(C(C)C)c2n1,-10.7% (active),9.87% (active),49.4%,41.8%,72.8%,-13.7% (active),20.2%,94.5%,20.6%,-37.9% (active),0.754% (active),4.97% (active),6.04% (active),4.44% (active),15.7%,-9.33% (active),–,–
COc1cccc(-c2nc3sccn3c2-c2ccnc(NCCCNS(=O)(=O)c3ccccc3)n2)c1,50.7%,29.6%,128%,55.7%,73%,55.3%,48.2%,23.1%,0.88% (active),47.2%,40.9%,75.1%,52%,38.6%,93.8%,43.5%,103%,–
COc1cc2nc(Cl)nc(NCCO)c2cc1OC,–,98.3%,100%,102%,119%,108%,111%,112%,101%,112%,106%,104%,100%,113%,102%,–,104%,98.3%
c1cc(-c2ccc3c(c2)OCO3)n2nccc2n1,–,98.6%,94.2%,98.1%,106%,102%,103%,107%,88.2%,101%,98.2%,105%,89.9%,102%,86.9%,–,105%,97.1%
O=C(Nc1ccc(F)c(Cl)c1)c1n[nH]c(=O)c2ccccc12,–,95.4%,107%,96.1%,119%,8.17% (active),94.6%,112%,81.1%,132%,93.2%,107%,60.6%,101%,103%,92.4%,129%,119%
Nc1c(C(=O)Nc2cccc(C(F)(F)F)c2)sc2nc3c(cc12)CCCCCC3,21.1%,-37.4% (active),12.8%,–,2.08% (active),14.6%,–,12%,-7% (active),59.6%,31%,46%,20.4%,-18.1% (active),37.1%,30.1%,29.5%,–
COc1cc(/C=C2\CCCC3=C2NC(C)=NC3c2cc(OC)c(OC)c(OC)c2)cc(OC)c1OC (stereo not drawn),–,5.87% (active),10.8%,42.2%,43.9%,30.7%,28%,14.5%,79.2%,2.96% (active),5.2% (active),-8.03% (active),23%,-78.2% (active),11.9%,2.95% (active),48.6%,-15.1% (active)
CCc1c(C(=O)Nc2ccc3ccccc3c2)[nH]c(C)c1C(C)=O,–,104%,101%,76.7%,99.7%,108%,103%,94.8%,83.6%,112%,78.7%,99.5%,84.6%,99.5%,99.1%,84.7%,98.5%,75.8%
COc1ccc(C(=O)c2cc(OC)c(OC)c(OC)c2)cc1/C=C/C(=O)c1ccc(O)cc1,–,22.3%,69.5%,43.6%,18.5%,45.9%,-10.5% (active),16.2%,37.3%,7.62% (active),18.9%,-24.1% (active),12.1%,-23.2% (active),-22.4% (active),2.74% (active),43.4%,9.18% (active)
